Among the data in PubChem BioAssay (NCATS) are Potency values, retold here.

The target of assay [1] is Aldehyde dehydrogenase, mitochondrial (Homo sapiens) (UniProt P05091). Put plainly: qHTS for Inhibitors of the Aldehyde Dehydrogenase Family (ALDH2) Primary screen (AID 2061308). Further: nearly all actives have a fitted effect of over 55% in size. In general terms: qHTS replaces the single test concentration by a dilution series.
Assay [2] addresses Retinaldehyde dehydrogenase 3 (Homo sapiens) (UniProt P47895). Put plainly: qHTS for Inhibitors of the Aldehyde Dehydrogenase Family (ALDH1A3) Primary screen (AID 2061315).

Inconclusive results are not listed. Entries that show only a call come without a potency. The source made the active and inactive calls. The call rests on the fitted dose curve; in most records, active means well fitted curve in the direction sought with a large enough effect; inconclusive means small, poorly fitted or top-dose-only effect, or another doubt; inactive means no such curve, though single readings can be large; an effect the other way counts as inactive or inconclusive.

`Clc1ccccc1-c1nc(NCc2ccc(-c3cccnc3)cc2)c2ccccc2n1`: the Potency entry in assay [1] and in assay [2] was “inactive” each time.

`CO/N=C(/C(=O)N[C@@H]1C(=O)N2C(C(=O)O)=C(Cn3nnc(C)n3)CS[C@H]12)c1csc(N)n1`: the Potency result in assay [1] and in assay [2] was “inactive” each time.

In the case of `COc1ccc(CSc2nc3ncc(Br)cc3[nH]2)cc1F`, the Potency result in assay [1] and in assay [2] was “inactive” throughout.

For the compound `O=C(O)c1ccc(-c2ccc3ncnc(NCc4nccs4)c3c2)o1`, the Potency entry in assay [1] and in assay [2] was “inactive” in each case.

Regarding `Cc1cc(C)nc(NC(=S)N2CCN(c3nsc4ccccc34)CC2)c1`, the Potency entry in assay [1] and in assay [2] was “inactive” in each case.

On to `CS(=O)(=O)c1ccc(C(=O)OCC#CCSc2nnc(-c3cccc4ccccc34)o2)cc1`, for which the Potency result in assay [1] and in assay [2] was “inactive” each time.

Take `O=[S+]([O-])(c1ccc2ncsc2c1)N1CCN([S+](=O)([O-])c2c(F)cccc2F)CC1`: the Potency result in assay [1] and in assay [2] was “inactive” each time.

As for `Clc1cccc(-c2nc(-c3ccc(-c4nn[nH]n4)cc3)no2)c1`, the Potency entry in assay [1] and in assay [2] was “inactive” throughout.

In the case of `Cc1cc(C)nc(NC(=S)N2CCN(c3ccc4cnccc4c3)CC2)c1`, the Potency result in assay [1] and in assay [2] was “inactive” throughout.

As for `O=S(=O)(c1ccc2c(c1)OCCO2)N1CCN(S(=O)(=O)c2ccc(F)c(F)c2F)CC1`, the Potency entry in assay [1] and in assay [2] was “inactive” throughout.

Regarding `Cc1ccc(S(=O)(=O)Nc2cnccc2C(=O)Nc2nc(-c3cccc(F)c3)cs2)cc1`, the Potency result in assay [1] and in assay [2] was “inactive” throughout.

Regarding `Cc1ccc(C)c(-c2cc(C(F)(F)F)nn2-c2ccc(S(N)(=O)=O)cc2)c1`, the Potency entry in assay [1] and in assay [2] was “inactive” each time.

Turning to `Cc1cc(C)n2ncc(C(=O)Nc3cccc(C#N)c3)c2n1`, the Potency entry in assay [1] and in assay [2] was “inactive” in each case.

`CC(O)(C(=O)C1CC1(CO)COC1OC(CO)C(O)C(O)C1O)C1C(O)CC2C3CC=C4CC(O)CC(O)C4(C)C3C(O)CC21C` (stereo not given): the Potency result in assay [1] and in assay [2] was “inactive” throughout.

Regarding `O=C(NCc1ccc(F)cc1)n1c(-c2ccccc2)c(P(=S)(c2ccccc2)c2ccccc2)c2ccccc21`, the Potency entry in assay [1] and in assay [2] was “inactive” in each case.

Take `COc1cc(OC)c(C(CC(=O)N2CC(C)CC(C)C2)c2ccc3c(c2)OCO3)c(OCC#N)c1` (stereo not given): the Potency entry in assay [1] and in assay [2] was “inactive” in each case.

On to `Cc1ccc(S(=O)(=O)Nc2cc(Br)ccc2C(=O)Nc2nc(-c3ccccc3)cs2)cc1`, for which the Potency result in assay [1] and in assay [2] was “inactive” throughout.

On to `Cc1ccc(-n2nc3c(N4CCCC(C(=O)NCc5ccccc5C)C4)nnc(C)c3c2C)cc1` (stereo not given), for which the Potency entry in assay [1] and in assay [2] was “inactive” throughout.

Regarding `N#Cc1ccc(NC(=O)Nc2nnc(-c3ccncc3)s2)cc1`, the Potency result in assay [1] and in assay [2] was “inactive” in each case.

For `CN(C)c1ccc(-c2ccc(=O)n(CC(=O)NCCc3ccccc3)n2)cc1`, the Potency entry in assay [1] and in assay [2] was “inactive” throughout.

On to `COc1cccc(-c2ccc3ncnc(NCc4cccc(C)c4)c3c2)c1`, for which the Potency entry in assay [1] and in assay [2] was “inactive” throughout.

On to `COc1cccc(CCN2C(=O)c3ccccc3NC2c2ccc(OC)c(COc3c(C)cc(NC(C)=O)cc3C)c2)c1` (stereo not given), for which the Potency result in assay [1] and in assay [2] was “inactive” throughout.

As for `CC(C)CC(=O)c1c(O)cc2c(c1O)C(CC(C)C)C1=C(O2)C(C)(C)C(=O)C(C)(C)C1=O` (stereo not given), the Potency entry in assay [1] and in assay [2] was “inactive” throughout.

Turning to `O=C(OC/C=C/CSc1nnc(-c2cccc3ccccc23)o1)c1ccc(F)cc1`, the Potency entry in assay [1] and in assay [2] was “inactive” throughout.

For `CO[C@H]1/C=C/[C@@](C)(O)/C=C/C(=O)O[C@H](C)[C@@H](C)CC/C=C/1C`, the Potency result in assay [1] and in assay [2] was “inactive” throughout.

With `CCOc1ccc(C(=O)Nc2ccc(-c3nc4ccccc4[nH]3)cc2)cc1[N+](=O)[O-]`, the Potency result in assay [1] and in assay [2] was “inactive” throughout.

Consider `O=P(c1ccccc1)(c1ccccc1)c1cnc2ccccn12`, for which the Potency entry in assay [1] and in assay [2] was “inactive” in each case.

Take `Cc1cccc(CNc2ccnc(-c3ccc(C(F)(F)F)cc3)n2)c1`: the Potency entry in assay [1] and in assay [2] was “inactive” each time.

Take `Cc1cc2c(s1)c1cnn(Cc3c(F)ccc(C)c3Cl)c(=O)c1n2C`: the Potency entry in assay [1] and in assay [2] was “inactive” in each case.

Consider `CC(=O)c1ccc(N2CCN(S(=O)(=O)c3ccc4c(c3)oc(=O)n4C)CC2)cc1`, for which the Potency entry in assay [1] and in assay [2] was “inactive” throughout.

Regarding `Cn1nnnc1Sc1ncnc2scc(-c3ccc4ccccc4c3)c12`, the Potency result in assay [1] and in assay [2] was “inactive” each time.

Consider `Fc1ccc(Nc2cc(-c3ccccc3)nc(-c3ccncc3)n2)cc1F`, for which the Potency entry in assay [1] and in assay [2] was “inactive” throughout.

In the case of `c1nc(N2CCOCC2)c2cc(-c3ccc4c(c3)OCO4)ccc2n1`, the Potency result in assay [1] and in assay [2] was “inactive” in each case.

Take `Cc1ccc(OCCn2c(CCNC(=O)N3CCCCC3)nc3ccccc32)cc1`: the Potency entry in assay [1] and in assay [2] was “inactive” each time.

As to `CCc1nnc(NS(=O)(=O)c2ccc(NC(=S)NC(=O)/C=C/c3ccc(F)cc3)cc2)s1`, the Potency entry in assay [1] and in assay [2] was “inactive” each time.

For `Cc1ccc(OCCn2c(CCNC(=O)/C=C/c3ccccc3Cl)nc3ccccc32)cc1`, the Potency entry in assay [1] and in assay [2] was “inactive” in each case.

Consider `CC(C)(C)OC(=O)Cc1nnc(C(C(=O)OCc2ccccc2)c2ccccc2)s1` (stereo not given), for which the Potency result in assay [1] and in assay [2] was “inactive” in each case.

As to `Cc1ccc(S(=O)(=O)Nc2ccccc2C(=O)Nc2nc(-c3ccccc3)c(Br)s2)cc1`, the Potency result in assay [1] and in assay [2] was “inactive” each time.

For the compound `O=C1c2ccccc2C(=O)N1c1ccncc1`, the Potency result in assay [1] and in assay [2] was “inactive” in each case.

Regarding `Cc1ccc(S(=O)(=O)Nc2ccccc2C(=O)Nc2ccc(-c3ccccc3)cn2)cc1`, the Potency result in assay [1] and in assay [2] was “inactive” each time.
